For 97 molecules, inhibition results are on record in PubChem BioAssay AID1220 (Sanford-Burnham Center for Chemical Genomics, 2008).

Out of some 190,000 compounds screened, about 1,300 (0.68%) were called active. No stated cut-off is given here; in the data, active means inhibition above about 50%; inactive means the rest. The entries come from a sample that favours actives as a whole.

Chain of Mannose-6-phosphate isomerase (Homo sapiens) (P34949 whole entry, looked up): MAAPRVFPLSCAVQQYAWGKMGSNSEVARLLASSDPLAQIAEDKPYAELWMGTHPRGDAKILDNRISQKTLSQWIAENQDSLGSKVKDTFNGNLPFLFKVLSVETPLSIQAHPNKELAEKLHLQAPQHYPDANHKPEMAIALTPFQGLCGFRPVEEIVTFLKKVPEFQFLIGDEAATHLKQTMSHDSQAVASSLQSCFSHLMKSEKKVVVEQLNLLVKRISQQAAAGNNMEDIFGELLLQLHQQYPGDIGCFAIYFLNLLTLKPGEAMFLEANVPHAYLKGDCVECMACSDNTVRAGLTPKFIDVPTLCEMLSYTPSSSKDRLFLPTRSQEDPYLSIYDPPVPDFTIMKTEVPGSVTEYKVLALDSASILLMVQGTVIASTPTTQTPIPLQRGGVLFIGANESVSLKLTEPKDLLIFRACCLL

The assay concerns the target Mannose-6-phosphate isomerase (Homo sapiens) (UniProt P34949). The experiment in a line: human PMI inhibitors, high substrate, primary screen, biochemical, fluorescence intensity, high mannose 6-phosphate (AID 1220). To be noted: recombinant PMI enzyme, coupled fluorescence intensity; at 20 µM; stronger effect = higher value.
The term inhibition denotes the change of the read-out against control, counted positive when it falls. Take `CN(C)S(=O)(=O)c1ccc(C(=O)Nc2cc(=O)n(C)c(=O)n2C)cc1`: the inhibition is 3.9% (inactive). Then `CCOc1cc(NC(=S)Nc2ccccc2)c(OCC)cc1NC(=O)c1ccccc1`, with 7.3% (inactive).

As for `Cc1nn(-c2ccccc2)c(C)c1/C=C/C(=O)OCC(=O)NC1CCS(=O)(=O)C1` (configuration not stated), the inhibition was -6.3% (inactive). As for `CCOC(=O)c1c(NC(=O)CSc2nnc(CNC(=O)c3ccco3)n2C)sc2c1CCC2`, the figure is 4.5% (inactive); as for `O=S(=O)(NCc1ccc(F)cc1)c1cccc(S(=O)(=O)N2CCOCC2)c1`, -0.5% (inactive); as for `CCOC(=O)c1c(C)cc(=O)oc1C`, 3.9% (inactive). As for `N#CCCn1c2ccccc2c2nc3ccccc3nc21`, the figure is -21.1% (inactive). As for `CN(/N=C/c1ccc([N+](=O)[O-])o1)c1ccccc1`, the figure is -3.1% (inactive); as for `COc1ccc(Cc2n[nH]c(=S)n2C)cc1Br`, 0.8% (inactive). Consider `Cc1c(C)c2ccc(OS(C)(=O)=O)c(C)c2oc1=O`, for which the inhibition is -10.6% (inactive). Then `O=C(Cc1c[nH]c2ccccc12)NCc1ccco1`, with 7.4% (inactive). `O=C(NCCCN1CCOCC1)C(Sc1ccccc1)c1ccccc1` (configuration not stated): the inhibition was 9.2% (inactive). As for `CC(On1c(-c2ccccc2)nc2ccc(Cl)cc21)C(=O)O` (configuration not stated), the figure is -10.3% (inactive); as for `COCCCNC(=O)c1cc(C(=O)c2c(-c3c(Cl)cccc3Cl)noc2C)c[nH]1`, -2.4% (inactive); as for `CN1CCN(CC(=O)Nc2cc(N3CCOCC3)ccc2[N+](=O)[O-])CC1`, 62.6% (active). Regarding `COc1ccccc1Sc1nc(-c2ccccn2)ncc1OC`, the inhibition was -3.1% (inactive).

For `Cc1ccc(C2C(C#N)=C(N)Oc3cc4c(cc32)OCO4)cc1` (configuration not stated), the inhibition is 0.5% (inactive).

Take `Cc1ccc(CN(Cc2ccco2)C(=S)Nc2ccccc2C)cc1`: the inhibition was 8.6% (inactive).

In the case of `O=C(Cn1nc(C(F)(F)F)c2c1CCC2)NCc1ccc(Cl)cc1`, the inhibition was -8.7% (inactive). Then `CC(=O)NC(c1ccc(C)cc1)c1cc([N+](=O)[O-])c2cccnc2c1O` (configuration not stated), with 64.9% (active); and `Cc1cccc(N=C2NC(=O)c3cc([N+](=O)[O-])ccc32)c1`, with 0.2% (inactive); and `Cc1cc(C)c(S(=O)(=O)n2cnc3ccccc32)c(C)c1`, with -6% (inactive). Then `COc1ccc(C(=O)Nc2nc3ccc(S(C)(=O)=O)cc3s2)cc1OC`, with 7.7% (inactive); and `COCc1c(C(=O)N/N=C/c2cccc3ccccc23)nnn1-c1nonc1N`, with -11.8% (inactive).

`Cc1nc2ccc(NC(=S)N3CCCC3)cc2nc1C`: the inhibition was 52.8% (active). As for `COc1ccc2c(C)c(Cc3ccccc3)c(=O)oc2c1OC`, the figure is 0.1% (inactive). As for `COc1ccc(NC(=O)Nc2ccc(C(=O)N3CCOCC3)cc2)c(OC)c1`, the figure is 0.2% (inactive); as for `CCCOC(=O)c1ccc(Oc2c(-c3ccc(O)cc3O)n[nH]c2C)cc1`, 5.2% (inactive); as for `CCOc1cc(/C=C2\N=C(SC)SC2=O)cc([N+](=O)[O-])c1OC(C)=O`, 35.6% (inactive). As for `COC(=O)COC(=O)c1ccc(Oc2nc(OC)nc(N(C)C)n2)cc1`, the figure is 8.1% (inactive); as for `CCCCc1ccc(-n2nnnc2SCC(=O)Nc2cc(OC)c([N+](=O)[O-])cc2C)cc1`, 10.1% (inactive); as for `O=C(Cc1ccccc1F)Nc1cccc2cccnc12`, -1.1% (inactive).

Turning to `O=C(CCN1CCN(S(=O)(=O)c2ccc(Br)cc2)CC1)Nc1ccccc1F`, the inhibition is -6.1% (inactive). As for `Oc1ccc(CN2CCCCC2)c2cccnc12`, the figure is 50.5% (active); as for `CS(=O)(=O)c1ccccc1-c1nc(-c2cccc(Cl)c2)no1`, 9.9% (inactive); as for `Cc1ccc2nsnc2c1S(=O)(=O)N(Cc1cc2cccc(C)c2[nH]c1=O)CC1CCCO1` (configuration not stated), 10.3% (inactive). As for `O=C(Nc1ccccc1Br)c1c(F)cccc1Cl`, the inhibition was -8.7% (inactive).

As to `C#CCNC(=O)C1=C[C@@H](c2cn(C(C)=O)c3ccccc23)C[C@@H](OCCCCO)O1`, the inhibition is 22.9% (inactive). As for `COc1cc(NC(=O)COC(=O)C2CC2)c(C)cc1[N+](=O)[O-]`, the figure is -8% (inactive). As for `NC1=NC(=O)C(CC(=O)NCc2ccccc2)S1` (configuration not stated), the figure is -10.3% (inactive); as for `O=C(NCc1ccco1)C1CCN(c2nc3ccccc3n2Cc2ccccc2F)CC1`, 25.8% (inactive); as for `Cc1ccc(C(NC(=O)C(C)C)c2cc([N+](=O)[O-])c3cccnc3c2O)cc1` (configuration not stated), 53.9% (active). For `O=C(CSc1nnc(C2CC2)n1Cc1ccccc1)N1CCN(S(=O)(=O)c2ccccc2)CC1`, the inhibition was -3.7% (inactive). As for `O=C(COc1ncnc2cc([N+](=O)[O-])ccc12)N(CCc1ccccc1)Cc1ccccc1`, the figure is 16.7% (inactive); as for `Cc1nnc(N/N=C/c2ccc([N+](=O)[O-])cc2)n1N`, 68.7% (active); as for `CC(=O)N1CCN(C(=S)c2cccc([N+](=O)[O-])c2)CC1`, -0.6% (inactive).

For the molecule `CC1=C(C)CC(C(=O)N2CCN(Cc3ccccc3)CC2)C(C(=O)O)C1` (configuration not stated), the inhibition was 9.2% (inactive). Then `CN(C)c1ccc(C(=S)N2CCN(C(=S)Nc3cccc4ccccc34)CC2)cc1`, with 51.7% (active); and `Cc1ccc2nc(N3CCN(c4ccccc4F)CC3)c(C=O)c(=O)n2c1`, with 19.9% (inactive). As for `Cc1nc2ccc(NC(=S)N3CCN(c4ccccn4)CC3)cc2nc1C`, the figure is 18.3% (inactive); as for `O=C(CSc1c2c(nc3cc(Cl)ccc13)CCCC2)NCCN1CCOCC1`, 2.2% (inactive). Turning to `CCOC(=O)c1c(C)oc2c1c(C=NCc1ccccn1)c(O)c1ccccc12`, the inhibition is 32.6% (inactive).

`COCCCNCC1C(Oc2ccc(Cl)cc2)C(=O)N1c1ccccc1C` (configuration not stated): the inhibition was -5.6% (inactive). With `Cc1nc2ccccc2nc(C)c1=NO`, the inhibition is 54.2% (active). As for `CCN1CCc2c(C#N)c(NCc3ccccc3)nc(N(CC)CC)c2C1`, the figure is 0.8% (inactive); as for `CC(C)N1CC=C2C(C#N)=C(N)C(C#N)(C#N)C(c3ccccc3)C2C1` (configuration not stated), 20.5% (inactive). Consider `CCC(=O)Nc1ccc(N2CCN(S(C)(=O)=O)CC2)cc1`, for which the inhibition is 3.4% (inactive). As for `O=C1c2ccccc2C(=O)c2c1oc(C(F)(F)F)c2C(=O)c1ccccc1`, the figure is -32.9% (inactive); as for `CCCOc1ccc(C(=O)c2nc3c(n2O)CCCC3)cc1`, -4.1% (inactive). As for `CCN(CC)c1ccc(C=Nc2ccccc2)c(O)c1`, the figure is 61.8% (active).

For `O=S(=O)(Nc1nc2ccccc2nc1Cl)c1ccccc1`, the inhibition was -6.6% (inactive). For `CC(C)c1ccc2oc(-c3cc(N)ccc3O)nc2c1`, the inhibition was -12.6% (inactive).

Turning to `CCCCCCNC(=O)Nc1ccccc1`, the inhibition was 0.8% (inactive). In the case of `Clc1ccc(Cn2cccn2)cn1`, the inhibition was 10.3% (inactive). Then `O=[N+]([O-])c1cc(CN2CCOCC2)c2cccnc2c1O`, with 40.5% (inactive); and `COCCn1c(C)cc(C(=O)CSc2nc3ccccc3o2)c1C`, with -1.7% (inactive); and `CCCCn1c(NCc2ccccc2NS(=O)(=O)c2ccc(C)cc2)nc2ccccc21`, with 15.2% (inactive). As for `C(=N\Nc1nc(N2CCOCC2)nc(N2CCOCC2)n1)/c1ccncc1`, the figure is -1% (inactive); as for `O=C(C1=C(c2ccccc2)C(=O)c2ccccc2C1=O)c1ccccc1`, 71.6% (active); as for `COc1cc(N2CCCC2)c(OC)cc1/C=C(/C#N)c1cccc(F)c1`, 11.2% (inactive). Then `CC(=O)Nc1ccc(NS(=O)(=O)Cc2ccccc2)cc1`, with 3.4% (inactive); and `CC(=O)N1CCC(N(CCN2CCOCC2)C(=S)Nc2cccc(C)c2)CC1`, with -11.5% (inactive).

As for `N#CCn1c2ccccc2c2nc3ccccc3nc21`, the inhibition is 55.3% (active). Then `O=C(CCc1ccccc1)NNC(=O)C1CCCCC1`, with -4.6% (inactive); and `Oc1ccc(/C=N/NC(=S)NCCN2CCOCC2)c(O)c1`, with -21.6% (inactive); and `COc1ccc(OCC(=O)Nn2c(-c3ccc(C)cc3)nc3ccccc3c2=O)cc1`, with 12.7% (inactive). `O=S(=O)(c1ccccc1)c1nc(NCc2cccnc2)sc1Cl`: the inhibition is -5.8% (inactive). Take `O=C(Nc1cccc(S(=O)(=O)Nc2ccccc2F)c1)c1ccc2ccccc2n1`: the inhibition is 44.1% (inactive).

`C/C(CCc1ccco1)=N\NC(=O)CNc1cccc2ccccc12`: the inhibition is 56% (active).

Turning to `O=C(N/N=C/c1cc(Br)c(Br)o1)C(O)c1ccccc1` (configuration not stated), the inhibition was 5.2% (inactive). As for `COC(=O)CCC/C=C1/SCC(NC(=O)c2ccccc2)/C1=N/O` (configuration not stated), the figure is -7.4% (inactive); as for `Cc1nn(CCO)c(C)c1Oc1ccccc1O`, 4% (inactive); as for `CCc1ccccc1NC1Nc2cc(C)nn2S1` (configuration not stated), 27.6% (inactive).

On to `C=CCc1cccc(/C=N/NC(=O)CNc2cccc3ccccc23)c1O`, for which the inhibition was 55.2% (active). Then `Cc1nn2cnc3sc4c(c3c2nc1=O)CCCC4`, with 1.4% (inactive); and `CC(=O)c1cccc(N2C(=NC(=O)C(C)C)SC3CS(=O)(=O)CC32)c1` (configuration not stated), with 10.5% (inactive). Then `COc1ccccc1OCC(=O)Nc1ccccn1`, with 1.4% (inactive); and `S=C(Nc1ccc2c(c1)OCO2)Nc1ccc2c(c1)OCO2`, with 62.3% (active); and `CN1C(=O)NC(NC(=O)c2ccncc2)(C(F)(F)F)C1=O` (configuration not stated), with 4.6% (inactive). In the case of `CC(=O)Cc1nsc(NC(=O)c2ccccc2)n1`, the inhibition was 6.4% (inactive). As for `Cn1cccc1C(=O)C(=O)Nc1ccc(Cl)cc1`, the figure is -0.1% (inactive); as for `CCNc1sc(C(=O)c2cccs2)c(N)c1-c1nc2ccccc2s1`, -5.3% (inactive); as for `COc1ccc(S(=O)(=O)N(CC(=O)N2CCN(c3ccccc3OC)CC2)c2ccccc2)cc1`, 13.1% (inactive).

As for `NC(=O)C1=C[C@H](c2ccc(C(F)(F)F)cc2)C[C@H](OCCCCO)O1`, the inhibition is 53.7% (active). For `CCOC(=O)N1CCN(C(=O)CSCc2ccc(Br)cc2)CC1`, the inhibition is 1.1% (inactive). For `Cc1ccc(S(=O)(=O)N2CCOCC2)cc1NC(=O)CN1CCN(c2ccc(O)cc2)CC1`, the inhibition was 53.9% (active). Then `COc1cccc(-c2nn3c(-c4cc(C)[nH]n4)nnc3s2)c1`, with -5.7% (inactive).
